Whole data set: some 39,000 sequences, median “fluorescence intensity (a.u.)” near 4,300, cut for the highest 2% near 39,000. Shown is part of a subset that was picked to be rich in the highest values.

The target in the assay is T1, OsSMF1 (Oryza sativa, UniProt Q6ZLB0 1-436).
T1 sequence: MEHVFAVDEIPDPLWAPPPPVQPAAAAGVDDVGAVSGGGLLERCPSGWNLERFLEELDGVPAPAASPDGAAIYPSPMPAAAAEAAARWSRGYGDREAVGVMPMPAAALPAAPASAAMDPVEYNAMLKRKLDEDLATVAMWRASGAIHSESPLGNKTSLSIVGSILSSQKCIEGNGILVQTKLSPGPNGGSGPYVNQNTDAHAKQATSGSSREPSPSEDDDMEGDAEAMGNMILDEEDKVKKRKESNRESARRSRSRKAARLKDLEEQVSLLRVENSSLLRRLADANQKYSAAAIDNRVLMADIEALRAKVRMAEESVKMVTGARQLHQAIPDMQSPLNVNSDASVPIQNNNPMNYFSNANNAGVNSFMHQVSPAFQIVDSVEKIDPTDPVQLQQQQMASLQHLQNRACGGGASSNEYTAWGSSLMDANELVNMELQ
The experiment in a line: protein-binding microarray (RPBM); PBS, 2% BSA, 51.3 ng/ul salmon testes DNA, 50 uM zinc acetate, 200 nM TF, 25 C, 1 h; high values mean tight binding. The following applies: protein: recombinant; tags: N-terminal polyhistidine and DsRed monomer fusion (pET32a); chain copies: 2; label: CyDye5-dUTP incorporated in the synthesized complementary strand; 3' TTTTT single-stranded linker to array surface; dsDNA, one strand shown. The essentials: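 Polyhistidine-tagged DsRed fusions of transcription factors, joined at the N-terminus, were expressed in E. coli BL21-CodonPlus and isolated on Ni–NTA. They were incubated at 200 nM for 1 h at 25 °C on a custom Agilent array, double-stranded and BSA-blocked, in PBS with 2% BSA, salmon testes DNA and 50 µM zinc acetate. The binding signal is per-feature fluorescence intensity (arbitrary units) read on an Axon 4000B scanner after washing.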
Regarding “TCCCGCCACAAGCAACCAAGAAATCAAGAAACCGTTTCAGCGGAGTCACCTAGTGCAG”, the binding signal is 19600 fluorescence intensity (a.u.).
Consider “CCGAGCCACGTCGCGCCGCCGCCGCTGCTGTGCCGCCGCGCGGAGTCACCTAGTGCAG”, for which the binding signal is 5650 fluorescence intensity (a.u.).
“CAACCAATCAATCACATACGTGGACAACTGCAGAAAATGCCGGAGTCACCTAGTGCAG”: the binding signal was 5610 fluorescence intensity (a.u.).
On to “ACCCATAGAGATCGACACTATAGGTACCGGAATAACTAAACGGAGTCACCTAGTGCAG”, for which the binding signal was 63800 fluorescence intensity (a.u.).
Turning to “ATCGCGCATCCACTCCACACCACACGCTTCACTGGTTCCGCGGAGTCACCTAGTGCAG”, the binding signal was 3870 fluorescence intensity (a.u.).
In the case of “ATAATGAAAATGAGAATTCATGCCAGCTCTGCAAAGTGGACGGAGTCACCTAGTGCAG” it was 4780 fluorescence intensity (a.u.); in that of “CTCCAGGAGGGGTGGAGTTGGAGCTGGAGCTGTGACAAACCGGAGTCACCTAGTGCAG”, 12800 fluorescence intensity (a.u.).
For the sequence “TATAAATTTGGACACATATATGAAACACATATATTGATCCCGGAGTCACCTAGTGCAG”, the binding signal is 30400 fluorescence intensity (a.u.).
With “CATTGCTTTGTTTGATCTTGTGTGCCAATAATTGATGAAACGGAGTCACCTAGTGCAG”, the binding signal was 55900 fluorescence intensity (a.u.).
In the case of “AGCGACGAGTAAACAAAGCGCGGCGTAGCATGTGATGTGGCGGAGTCACCTAGTGCAG”, the binding signal is 4440 fluorescence intensity (a.u.).
As for “AAACATCAATTGTATTATCCTTGAAAAGAAGGCACATCACCGGAGTCACCTAGTGCAG”, the binding signal is 44800 fluorescence intensity (a.u.).
In the case of “CCCATCTACCCACCCTCCGACACGTGGGCCCCACCCCGACCGGAGTCACCTAGTGCAG” it was 11000 fluorescence intensity (a.u.).
The same measure for “TTTCCTTGGAGAATCCAGATCAGCTTCCTAATCACCCTCACGGAGTCACCTAGTGCAG”: 4040 fluorescence intensity (a.u.).
In the case of “CTTGGTGGTTTTATAGGGTGGTTTCGCTGACGTGGCGTGGCGGAGTCACCTAGTGCAG”, the binding signal was 44600 fluorescence intensity (a.u.).
As for “TTTCAGAGTTTGAAGTTGGAAATCAACCTTGTTGTTCTCTCGGAGTCACCTAGTGCAG”, the binding signal was 63100 fluorescence intensity (a.u.).
Take “GCTGCCAGCGCCGCCGCCACCTGTGTCGGCACGCGAGCGCCGGAGTCACCTAGTGCAG”: the binding signal is 3350 fluorescence intensity (a.u.).
In the case of “GAGATGTCTGAACAAACAGATGGACGTGTAATGTTGTGGACGGAGTCACCTAGTGCAG” it was 3400 fluorescence intensity (a.u.); in that of “CAAGGGAGGAGGGAGAAAGAAAAGGATGGGAGATTTGCTCCGGAGTCACCTAGTGCAG”, 3290 fluorescence intensity (a.u.).
In the case of “GCCCAAAGAAAGAAGGAGGTGGACACGTGGGAGATCTGCGCGGAGTCACCTAGTGCAG” it was 11200 fluorescence intensity (a.u.); in that of “AGGGTTATAATTAGATGGGTAGTGGAGGTAGGTAAGAAAACGGAGTCACCTAGTGCAG”, 4130 fluorescence intensity (a.u.).
Turning to “TCACCAATCACCTGCCCTCACACCAACACGCCACGCGAACCGGAGTCACCTAGTGCAG”, the binding signal was 3750 fluorescence intensity (a.u.).
In the case of “CTGGGAAATAGTGCTGCAGAGTCACTAGTTAGATCGAAATCGGAGTCACCTAGTGCAG” it was 3980 fluorescence intensity (a.u.); in that of “ACGACGACGACGTCGACGTGTGAACCAGTCAACTGCCACGCGGAGTCACCTAGTGCAG”, 8590 fluorescence intensity (a.u.); in that of “GCCGACACGTCGCGACGCCGCTTGCCACGCGCCACGCGCGCGGAGTCACCTAGTGCAG”, 6450 fluorescence intensity (a.u.).
With “TCCTTCCATACTGTATAAATACTTTGAAATTCTAATATAGCGGAGTCACCTAGTGCAG”, the binding signal was 44200 fluorescence intensity (a.u.).
In the case of “CTGGACACCTCACGAAGTCTCAAACTGCTGTTTGTTCTCACGGAGTCACCTAGTGCAG” it was 4230 fluorescence intensity (a.u.); in that of “CACATAAATAATAATAAAATGTGGGACCCACGTGGGCCCCCGGAGTCACCTAGTGCAG”, 10400 fluorescence intensity (a.u.); in that of “TATATAACCTAAAATGGAGGAAGTAGGAAATATGTAATTCCGGAGTCACCTAGTGCAG”, 4630 fluorescence intensity (a.u.).
Consider “CTCCTCCTCCTCCAGACCTCCACGCGAGCGTGCCCCGGGGCGGAGTCACCTAGTGCAG”, for which the binding signal is 4470 fluorescence intensity (a.u.).
Turning to “TTTGAAAATAATACTCCCTCCGTTTCATAATATAAGTGATCGGAGTCACCTAGTGCAG”, the binding signal is 3260 fluorescence intensity (a.u.).
Regarding “GTACGTCGGAAGCAACGGCAGACATGACAGCATATGGCCTCGGAGTCACCTAGTGCAG”, the binding signal is 15900 fluorescence intensity (a.u.).
With “TAAGGCAAAAGCCAAAATTCAAATATAGTTAAAATTAAAGCGGAGTCACCTAGTGCAG”, the binding signal was 7150 fluorescence intensity (a.u.).
Consider “AAAGATCAGAGAGACTACTAATCCGGTTTATTTACTGGCACGGAGTCACCTAGTGCAG”, for which the binding signal was 44100 fluorescence intensity (a.u.).
In the case of “GAGAAGAAGGCCACCTCACCACTAAAGGAGGAGGAGGAGGCGGAGTCACCTAGTGCAG” it was 43500 fluorescence intensity (a.u.); in that of “GGAACATGTATGCACCGAACCTGGTGCATGTCCACGTTCACGGAGTCACCTAGTGCAG”, 3740 fluorescence intensity (a.u.); in that of “ACCACTGTTTGTGGAGTGTGTGCACACACCACCTCCGATGCGGAGTCACCTAGTGCAG”, 3810 fluorescence intensity (a.u.).
In the case of “GCCGATTGCAATTTCGTCATCACTGCGGTTAGGATTACACCGGAGTCACCTAGTGCAG” it was 4340 fluorescence intensity (a.u.).
In the case of “AGATCGACACGTTAGTCTACACACCTATGCGTGCCTATGCCGGAGTCACCTAGTGCAG”, the binding signal is 3580 fluorescence intensity (a.u.).
For the sequence “GGAGCGCGGACTCGCCGGCCAGCCGCGTCACGCGCTGGCGCGGAGTCACCTAGTGCAG”, the binding signal was 6650 fluorescence intensity (a.u.).
Consider “TTGTATAACTATGTGTATATGTGTATGGTTATTAAGCAAACGGAGTCACCTAGTGCAG”, for which the binding signal was 10500 fluorescence intensity (a.u.).
In the case of “CCTACACATATATATATATATATGCATGGCAACTTGGCAACGGAGTCACCTAGTGCAG” it was 3340 fluorescence intensity (a.u.).
In the case of “TGCCACGTCAGCGAAAACCACCATCTAAACCACCGCCATGCGGAGTCACCTAGTGCAG” it was 7960 fluorescence intensity (a.u.).

For the origin of these results see publication PMC7819943, “Rice protein-binding microarrays: a tool to detect cis-acting elements near promoter regions in rice”.
